Screens as filed in PubChem.
TGFb inhibitor = inhibitors of TGF-b signaling; HepG2 CAGA-GFP TGF-b/SMAD3 reporter, GFP fluorescence, 18 h; TGF-beta stimulated, 500 pg/mL final; 1.2% of 410,000 active; Potency, µM (highest dose often 46.1 µM), without a hit: at the top dose activity, negative = inhibition, hits mostly inhibitors; AID 588855; also: % is scaled to controls: 0 for no effect and ±100 for the full control effect; nearly all actives have a fitted effect of over 65% in size
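Inhibition was scored as loss of TGF-beta-induced (500 pg/mL final, 18 hours, 37 degrees C) GFP in HEPG2 cells carrying a CAGA-GFP reporter, in DMEM with 1% FBS. Well GFP was summed per cell; Activity was normalised to unstimulated and stimulated DMSO wells, then concentration-response fitting.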
KB-V1 MDR tox = kills drug-selected multidrug resistant KB-V1 cells; KB-V1 MDR cells viability, CellTiter-Glo, 72 h; Potency, µM (doses to about 46.1 µM), usual class: cytotoxic; 3.4% of 400,000 active; AID 1347076; also: % is scaled to controls: 0 for no effect and ±100 for the full control effect; nearly all actives have a fitted effect of over 60% in size
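KB-V1 cells (P-gp-expressing MDR subline of KB-3-1) in phenol-red-free DMEM with 10% FBS were exposed to library compounds over a concentration series for 72 h at 37 degrees C. Viability read by CellTiter-Glo luminescence; concentration-effect curves fitted after normalization.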
HT1080 IDH1KD tx = HT-1080 IDH1 knockdown cell toxicity (counter line). Potency, µM (top dose mostly 46.1 µM), for the others: top-dose activity, negative = toxicity, most hits filed as cytotoxic. HT-1080 IDH1 knockdown viability, ATP luminescence, 48 h. 2% of 360,000 active;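 also: 0% = DMSO wells and -100% = cell-free medium wells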
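% activity derives from luminescence (CellTiter-Glo), normalised to DMSO and no-cell wells. HT-1080-IDH1KD cells, 750/well, had 48 h compound exposure at 37 °C.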
HT1080-NT tox = kills 2HG-producing HT-1080-NT fibrosarcoma cells | HT-1080-NT fibrosarcoma viability, CellTiter-Glo ATP luminescence, 48 h | Potency, µM (top dose mostly 46.1 µM), inactives show at the highest dose activity, negative = less viability, usual class: cytotoxic | 1.6% of 360,000 active;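 also: NT is the 2HG producing partner of a matched IDH1 knockdown line; 0% = DMSO-treated cells and -100% = media-only wells without cells; nearly all actives have a fitted effect of over 55% in size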
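Viability by CellTiter-Glo luminescence after 48 h compound exposure at 37C of HT-1080-NT cells (750/well, RPMI, 5% FBS). % activity scaled between DMSO wells and medium-only wells, then curve-fitted and categorized by curve class.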
HepG2 tox-1 = counter-screen for TGF-b inhibitors: cytotoxicity in HepG2 cells; 0.76% of 410,000 active; AID 588856; Potency, µM (doses to about 46.1 µM), without a hit: at the highest dose activity change, negative = cytotoxicity, actives largely listed as cytotoxic; HepG2 CAGA-GFP viability, ATP luminescence, 18 h
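CellTiter-Glo luminescence gave cytotoxicity after 18 hours at 37 degrees C. The cells were HepG2 CAGA-GFP in 1% FBS DMEM, stimulated with 500 pg/mL TGF-beta after compound addition. %Activity was normalised to no-cell wells (complete cell-killing) and DMSO (no toxicity), and curves were fitted and classified.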
KB-3-1 tox = KB-3-1 parental cell cytotoxicity; KB-3-1 viability, CellTiter-Glo ATP luminescence, 72 h; Potency, µM (highest dose often 46.1 µM), hits mostly cytotoxic; 1.4% of 400,000 active; AID 1347075; also: % is scaled to controls: 0 for no effect and ±100 for the full control effect; nearly all actives have a fitted effect of over 60% in size
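Cytotoxicity measured as CellTiter-Glo luminescence after 72 h at 37 C. Compound titrations were pinned onto drug-naive KB-3-1 parental adenocarcinoma cells grown in DMEM with 10% FBS, and normalized data fitted to concentration-response curves.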
TGFb CAGA inh = confirmation of TGF-b signaling inhibitors in HepG2 reporter cells. AID 720534. HepG2 CAGA-GFP TGF-b reporter, GFP fluorescence, 18 h; cells stimulated with TGF-beta, 500 pg/mL. 63% of 1,600 active. Potency, µM (doses to about 46.1 µM), for the others: at the highest dose activity, negative = inhibition, actives largely listed as inhibitors. shares compounds with TGFb inhibitor; also: % is scaled to controls: 0 for no effect and ±100 for the full control effect; nearly all actives have a fitted effect of over 65% in size
HepG2 tox-2 = toxic to HepG2 cells in TGF-b counterscreen | shares compounds with TGFb inhibitor | HepG2 CAGA-GFP viability, ATP luminescence, 18 h; cells stimulated with TGF-beta, 500 pg/mL | Potency, µM (titrated, usually from 46.1 µM), for the others: top-dose activity, negative = cytotoxicity, most hits filed as inhibitors | 27% of 1,600 active; also: % is scaled to controls: 0 for no effect and ±100 for the full control effect; nearly all actives have a fitted effect of over 70% in size
TGFb CCL64 inh = orthogonal confirmation of TGF-b inhibitors in CCL64 cells; 41% of 1,600 active; Potency, µM (top dose mostly 46.1 µM), for inactives: top-dose activity, negative = inhibition, hits mostly inhibitors; shares compounds with TGFb inhibitor; CCL64 CAGA-GFP reporter, TGF-b stimulated, GFP fluorescence, 18 h; also: nearly all actives have a fitted effect of over 65% in size
TGFb COP inh = validation of TGF-b inhibitors in HepG2 COP promoter reporter. 3% of 1,600 active. AID 720537. Potency, µM (series often up to 46.1 µM), for inactives: at the highest dose activity, negative = inhibition, usual class: inhibitors. shares compounds with TGFb inhibitor. HepG2 COP-GFP TGF-b reporter, GFP fluorescence, 18 h; cells stimulated by added recombinant TGF-beta; also: nearly all actives have a fitted effect of over 70% in size
Starred values were filed as active, the others as inactive; i = inactive; ? = inconclusive; / = not tested or not shown; ! = repeats disagree; [ ] = dose if it differs, or a comment. Shown are actives, neighbours in structure and some others; about 6.6% of the full set was active somewhere. Calls follow the shape of the dose curve; as a rule, active = well fitted curve in the direction sought with a large enough effect; inconclusive = small, poorly fitted or top-dose-only effect, or another doubt; inactive = no such curve, though single readings can be large; an effect the other way counts as inactive or inconclusive. Potency is read from the fitted curve at half-maximal effect.

SMILES	TGFb inhibitor	KB-V1 MDR tox	HT1080 IDH1KD tx	HT1080-NT tox	HepG2 tox-1	KB-3-1 tox	TGFb CAGA inh	HepG2 tox-2	TGFb CCL64 inh	TGFb COP inh
COc1ccc(-c2nnc(NC(=O)Nc3ccc4ccccc4c3)s2)cc1OC	/	i	/	/	/	i	/	/	/	/
Cc1c(C(=O)OCC(C)C)[nH]c2c1C(=O)CC(c1ccco1)C2 (stereo not drawn)	?	?	1.2µM*	1.5µM*	-31%	i	9.2µM*	1%	8.2µM*	-19%
O=C(Nc1cccc(F)c1)c1ccc2oc(=O)n(Cc3ccccc3)c2c1	?	i	/	/	-24%	i	/	/	/	/
OCc1ccc(O)c2ncccc12	13µM*	?	?	?	-18%	?	6.5µM*	?	?	15%
CN1CCN(Nc2nn3c(=O)c4ccccc4nc3s2)CC1	/	?	/	/	/	i	/	/	/	/
Cc1ccc(NC(=O)Nc2ccc3c(c2)OCO3)nc1	-12%	i	-5%	-12%	-23%	i	/	/	/	/
COc1ccc(C(=O)Oc2cccc3cccnc23)cc1[N+](=O)[O-]	6.3µM*	i	16µM*	10%	5.6µM*	i	3%	0%	16%	5%
Oc1cccc(Nc2nc(-c3ccccc3Cl)nc3ccccc23)c1	-20%	?	?	?	-8%	?	?	-15%	?	32%
O=C(Nc1cccc(Cl)c1)c1cc(N=Nc2ccc([N+](=O)[O-])cc2Cl)ccc1O	?	?	-17%	-13%	-57%	21µM*	4.6µM*	5.2µM*	2.3µM*	77%
O=C1Nc2ccccc2N=C(c2ccc3c(c2)OCO3)C1N(C(=O)c1ccc2ccccc2c1)C1CC1 (stereo not drawn)	13µM*	?	?	?	0%	?	23µM*	?	16µM*	51%
COc1ccc(C2CC(=O)Oc3cc(C)c(Cl)c(C)c32)cc1 (stereo not drawn)	-15%	i	?	-19%	-8%	i	/	/	/	/
CN(C)CCN(C(=O)CCS(=O)(=O)c1ccccc1)c1nc2c(F)cccc2s1	9%	i	-2%	-4%	-4%	i	/	/	/	/
COC(=O)c1ccc(-c2ccc(OC)c(C3C4C=CCC(C)C4C(=O)N3Cc3ccccc3)c2)cc1 (stereo not drawn)	-1%	/	/	/	10%	/	/	/	/	/
COc1ccc(NC(=O)c2c3c(nc4ccccc24)CCC3)cc1	2%	i	-11%	2%[9.24 µM]	2%	i	/	/	/	/
Cc1ccc(NC(=O)C2(c3ccc([N+](=O)[O-])cc3)CCCC2)cc1	?	i	0%	-18%	1%	i	-28%	-9%	-10%	0%
CC(=O)Nc1cc(OC(C)=O)c2nonc2c1OC(C)=O	2.8µM*	i	3.5µM*	6.3µM*	6.3µM*	?	4.1µM*	7.3µM*	21µM*	9.2µM*
O=C(NC1CCCCC1)c1ccc(CSc2nc3ccncc3n2Cc2cccc(F)c2)cc1	?	i	/	/	-20%	i	/	/	/	/
CC(CC(=O)Nc1ccc2c(c1)OCCO2)c1ccccc1 (stereo not drawn)	13%	i	-2%	2%	-1%	i	/	/	/	/
NC(=O)c1cccc(-c2cnc(N)c(C(=O)c3cccnc3)n2)c1	10µM*	i	-25%	-19%	-28%	?	4.6µM*	16µM*	-101%	33%
CCOCCCn1c(SCC(=O)Nc2ccccc2Cl)nc2c(oc3ccccc32)c1=O	-7%	i	/	/	-2%	i	/	/	/	/
NC(=O)C1(Nc2ccc(Cl)cc2)CCCC1	-2%	i	-8%	-5%	-27%	i	/	/	/	/
CCN(CC)CCN(C(=O)c1ccco1)c1nc2ccc(Cl)cc2s1	?	i	/	/	-59%	i	/	/	/	/
COc1cc(-c2nc3cnccn3c2Nc2ccccc2)ccc1O	-15%	i	-24%	-9%	-13%	?	/	/	/	/
CCC1=Nc2cc(C(=O)NCc3ccco3)ccc2Sc2ccc(C)cc21	?	0.16µM*	1.3µM*	1.3µM*	-25%	?	2.3µM*	-18%	1.5µM*	11%
NC(=O)c1sc(-c2ccsc2)cc1NS(=O)(=O)c1ccc(C(F)(F)F)cc1	?	?	-30%	-26%	-24%	i	23µM*	?	?	74%
CCc1nc2ccc(C(=O)Nc3cc(-c4ccccc4)ccc3OC)cn2c1N(C)Cc1ccc(OC)cc1	19%	i	-17%	-18%	-20%	i	/	/	/	/
Cc1ccccc1CN(CC(=O)Nc1cccc([N+](=O)[O-])c1)S(=O)(=O)c1ccc(Cl)cc1	11µM*	5.8µM*	-22%	?	-28%	i	10µM*	?	2.3µM*	71%
